PubChem BioAssay (NCATS)
Results filed as inconclusive are left out. Activity calls are given as the source filed them. Calls follow the shape of the dose curve; as a rule, active = well fitted curve in the direction sought with a large enough effect; inconclusive = small, poorly fitted or top-dose-only effect, or another doubt; inactive = no such curve, though single readings can be large; an effect the other way counts as inactive or inconclusive.

Tests used:
MCC-13 = experiment: qHTS assay to identify novel small-molecules to repurpose for Merkel cell carcinoma treatment (AID 1296009); settings: MCC and control cell lines, CellTiter-Glo viability, 72 h; series mostly up to 46 µM; also: nearly all actives have a fitted effect of over 60% in size
How it was run: (§1)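 Cell viability, measured as CellTiter-Glo luminescence, was normalized between DMSO and no-cell wells. The cells had been exposed to 8- or 11-point compound dilutions for 72 hr at 37 degree celsius.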

MCC-26 = experiment: as above; settings: MCC and control cell lines, CellTiter-Glo viability, 72 h; series mostly up to 46 µM
How it was run: as §1

MKL-1 = experiment: as above; settings: MCC and control cell lines, CellTiter-Glo viability, 72 h; series mostly up to 46 µM
How it was run: as §1

MKL-2 = experiment: as above; settings: MCC and control cell lines, CellTiter-Glo viability, 72 h; series mostly up to 46 µM
How it was run: as §1

NIH3T3 = experiment: as above; settings: MCC and control cell lines, CellTiter-Glo viability, 72 h; at 44.8 µM (top of the series) unless noted
How it was run: as §1

UISO = experiment: as above; settings: MCC and control cell lines, CellTiter-Glo viability, 72 h; series mostly up to 46 µM
How it was run: as §1

WaGa = experiment: as above; settings: MCC and control cell lines, CellTiter-Glo viability, 72 h; series mostly up to 46 µM
How it was run: as §1

C33A = experiment: Primary qHTS to identify gynecologic anti-cancer compounds using libraries of approved drugs and bioactive compounds (AID 1345084); settings: Gynecologic cancer cell panel viability, ATPlite luminescence, 48 h; series mostly up to 57.5 µM; also: nearly all actives have a fitted effect of over 55% in size
How it was run: (§2)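 Five-concentration response, 48 h; readout is ATP-driven luciferase luminescence.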

CAOV3 = experiment: as above; settings: Gynecologic cancer cell panel viability, ATPlite luminescence, 48 h; series mostly up to 57.5 µM
How it was run: as §2

CASKI = experiment: as above; settings: Gynecologic cancer cell panel viability, ATPlite luminescence, 48 h; series mostly up to 57.5 µM
How it was run: as §2

Es-2 = experiment: as above; settings: Gynecologic cancer cell panel viability, ATPlite luminescence, 48 h; series mostly up to 57.5 µM
How it was run: as §2

HeLa = experiment: as above; settings: Gynecologic cancer cell panel viability, ATPlite luminescence, 48 h; series mostly up to 57.5 µM
How it was run: as §2

Hek293T = experiment: as above; settings: Gynecologic cancer cell panel viability, ATPlite luminescence, 48 h, control line for the selectivity index; series mostly up to 57.5 µM
How it was run: as §2

JEG-3 = experiment: as above; settings: Gynecologic cancer cell panel viability, ATPlite luminescence, 48 h; series mostly up to 57.5 µM
How it was run: as §2

OV90 = experiment: as above; settings: Gynecologic cancer cell panel viability, ATPlite luminescence, 48 h; series mostly up to 57.5 µM
How it was run: as §2

PA-1 = experiment: as above; settings: Gynecologic cancer cell panel viability, ATPlite luminescence, 48 h; series mostly up to 57.5 µM
How it was run: as §2

SKOV3 = experiment: as above; settings: Gynecologic cancer cell panel viability, ATPlite luminescence, 48 h; series mostly up to 57.5 µM
How it was run: as §2

Tov-21-G = experiment: as above; settings: Gynecologic cancer cell panel viability, ATPlite luminescence, 48 h; series mostly up to 57.5 µM
How it was run: as §2

Tov112D = experiment: as above; settings: Gynecologic cancer cell panel viability, ATPlite luminescence, 48 h; series mostly up to 57.5 µM
How it was run: as §2

[1] = Drug repurposing screens with cells derived from glioblastoma tumor samples (AID 1345199); settings: GBM patient neurospheres viability, ATP luminescence, 48 h; also: nearly all actives have a fitted effect of over 40% in size
How it was run: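 Primary testing used CD133+ neurospheres from four GBM patients, seven concentrations, 48 h exposure and ATP-based viability; confirmation added three slower-growing patient lines.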

[2] = at 45.9 µM (top of the series), tumour line B
[3] = at 45.9 µM (top of the series), tumour line D
[4] = at 46 µM (top of the series), tumour line A
% is scaled to controls: 0 for no effect and ±100 for the full control effect.

CC(C)(O)C(Cl)(Cl)Cl
inactive: Potency (MCC-13) | Potency (MCC-26) | Potency (MKL-1) | Potency (MKL-2) | outcome (NIH3T3) | Potency (UISO) | Potency (WaGa) | Potency (C33A) | Potency (CAOV3) | Potency (CASKI) | Potency (Es-2) | Potency (HeLa) | Potency (Hek293T) | Potency (JEG-3) | Potency (OV90) | Potency (PA-1) | Potency (SKOV3) | Potency (Tov-21-G) | Potency (Tov112D) | activity, negative = cell killing [1, 2] 4% | activity, negative = cell killing [1, 3] 6.2%

CCOC(=O)c1cncn1C(C)c1ccccc1 (stereo not drawn)
inactive: Potency (MCC-13) | Potency (MCC-26) | Potency (MKL-1) | Potency (MKL-2) | Potency (UISO) | Potency (WaGa) | Potency (C33A) | Potency (CAOV3) | Potency (CASKI) | Potency (Es-2) | Potency (HeLa) | Potency (Hek293T) | Potency (JEG-3) | Potency (OV90) | Potency (PA-1) | Potency (SKOV3) | Potency (Tov-21-G) | Potency (Tov112D) | activity, negative = cell killing ([1]; at 21.2 µM (top of the series), tumour line B) 0.856% | activity, negative = cell killing ([1]; at 21.2 µM (top of the series), tumour line D) -20.7%

C[N+]1(CCC(C(N)=O)(c2ccccc2)c2ccccc2)CCCCC1
inactive: Potency (MCC-13) | Potency (MCC-26) | Potency (MKL-1) | Potency (MKL-2) | outcome (NIH3T3) | Potency (UISO) | Potency (WaGa) | Potency (C33A) | Potency (CAOV3) | Potency (CASKI) | Potency (Es-2) | Potency (HeLa) | Potency (Hek293T) | Potency (JEG-3) | Potency (OV90) | Potency (PA-1) | Potency (SKOV3) | Potency (Tov-21-G) | Potency (Tov112D) | activity, negative = cell killing [1, 2] -5.31% | activity, negative = cell killing [1, 3] -19.9%

CN1C(=O)CN=C(c2ccccc2)c2cc([N+](=O)[O-])ccc21
inactive: Potency (MCC-13) | Potency (MCC-26) | Potency (MKL-1) | Potency (MKL-2) | outcome (NIH3T3) | Potency (UISO) | Potency (WaGa) | Potency (C33A) | Potency (CAOV3) | Potency (CASKI) | Potency (Es-2) | Potency (HeLa) | Potency (Hek293T) | Potency (JEG-3) | Potency (OV90) | Potency (PA-1) | Potency (Tov-21-G) | Potency (Tov112D) | activity, negative = cell killing [1, 2] 1.05% | activity, negative = cell killing [1, 3] -22.1% | activity, negative = cell killing [1, 4] -31.9%

COP(=O)(OC)C(O)C(Cl)(Cl)Cl (stereo not drawn)
inactive: Potency (MCC-13) | Potency (MCC-26) | Potency (MKL-1) | Potency (MKL-2) | outcome (NIH3T3) | Potency (UISO) | Potency (WaGa) | Potency (C33A) | Potency (CASKI) | Potency (Es-2) | Potency (HeLa) | Potency (Hek293T) | Potency (JEG-3) | Potency (OV90) | Potency (PA-1) | Potency (SKOV3) | Potency (Tov-21-G) | Potency (Tov112D) | activity, negative = cell killing [1, 2] -5.86% | activity, negative = cell killing [1, 3] -9.43% | activity, negative = cell killing [1, 4] -20.1%

O=C(CBr)Nc1ccc(Cl)cc1C(=O)c1ccccc1F
inactive: Potency (MCC-13) | Potency (MCC-26) | Potency (MKL-1) | Potency (MKL-2) | outcome (NIH3T3) | Potency (UISO) | Potency (WaGa) | Potency (C33A) | Potency (CAOV3) | Potency (CASKI) | Potency (Es-2) | Potency (HeLa) | Potency (Hek293T) | Potency (JEG-3) | Potency (OV90) | Potency (PA-1) | Potency (SKOV3) | Potency (Tov-21-G) | Potency (Tov112D)
